Experimental data reported in PubChem BioAssay (NCATS).
Records with an inconclusive call do not appear. A call without a number means that no potency is given here. Activity calls are given as the source filed them. The call rests on the fitted dose curve; in most records, active means well fitted curve in the direction sought with a large enough effect; inconclusive means small, poorly fitted or top-dose-only effect, or another doubt; inactive means no such curve, though single readings can be large; an effect the other way counts as inactive or inconclusive.
Potency means the concentration at half of the fitted maximal effect.

What follows are compounds tested on WaGa (assay: qHTS assay to identify novel small-molecules to repurpose for Merkel cell carcinoma treatment (AID 1296009; further: nearly all actives have a fitted effect of over 60% in size)). Conditions: MCC and control cell lines, CellTiter-Glo viability, 72 h; series mostly up to 46 µM.
Method in brief: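 Dose-response viability screen; 72 hr exposure at 37 degree celsius; CellTiter-Glo added, 10 min room temperature, luminescence read; RLUs scaled between no-cell and DMSO wells.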
For `COc1ccc(CC2NCCc3cc(OC)c(OC)cc32)cc1OC` (centres undefined), the Potency was “inactive”. With `C[C@H]1CCCC=CC2C[C@H](O)C[C@@H]2[C@H](O)C=CC(=O)O1` (some centres undefined) the Potency was “inactive”. With `OCCCBr` the Potency was “inactive”. `CC(=O)[O][Hg][c]1ccccc1` was tested, and the Potency was 0.473 µM (active). With `CCN(CC)C(=O)c1ccc(C2=CC3(CCNCC3)Oc3cccc(O)c32)cc1` the Potency was “inactive”. With `CC[C@H]1C=CC=CC[C@@H](C)[C@H](O)[C@@](C)(O)C(=O)[C@@H](C)[C@H](O)[C@@H](C)C(=O)[C@@H](C)[C@H](O)[C@@H](C)C=CC(=O)O[C@@H]2[C@@H](C)[C@H](CC1)O[C@]1(CC[C@H](C)[C@H](C[C@@H](C)O)O1)[C@H]2C` the Potency was 0.662 µM (active). `COc1ccc2c(c1)CN(C)CC2c1ccc(Cl)c(Cl)c1` (centres undefined) was tested, and the Potency was “inactive”. `c1cc2c(cc1[C@H]1OC[C@H]3[C@H]1CO[C@H]3c1ccc3c(c1)OCO3)OCO2` was tested, and the Potency was “inactive”. In the case of `O=[N+]([O-])c1ccc([As](=O)(O)O)cc1`, the Potency is reported as “inactive”. `COCCOCCO` was tested, and the Potency was “inactive”. In the case of `CC(N[C@H]1C[C@H]1c1ccccc1)c1ccc2c(c1)OCCO2` (some centres undefined), the Potency is reported as “inactive”. With `CC(=O)OCC1=C(C(=O)O)N2C(=O)[C@@H](N)[C@@H]2SC1` the Potency was “inactive”. With `COc1ccc2c(c[n+](C)c3c4cc5c(cc4ccc23)OCO5)c1OC` the Potency was 3.32 µM (active). With `Cc1nc(-c2ccc(-c3ccc(C(=O)N4CCc5cc6c(cc54)C4(CCN(C)CC4)CO6)cc3)c(C)c2)no1` the Potency was “inactive”. With `O=C1CCC[C@@H]2[C@H]3CCCN4CCC[C@@H](CN12)[C@@H]34` the Potency was “inactive”. With `O=C1C(I)=CC(=C(c2cc(I)c(O)c(I)c2)c2ccccc2C(=O)O)C=C1I` the Potency was “inactive”. For `CC(C)(C)NC[C@H](O)c1ccc(O)cc1Cl`, the Potency was “inactive”.

What follows are compounds tested on C33A (assay: Primary qHTS to identify gynecologic anti-cancer compounds using libraries of approved drugs and bioactive compounds (AID 1345084; further: nearly all actives have a fitted effect of over 55% in size)). Conditions: Gynecologic cancer cell panel viability, ATPlite luminescence, 48 h; series mostly up to 57.5 µM.
Method in brief: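 In this quantitative HTS, cell killing is estimated from loss of ATP-dependent luciferase light. Cells see five compound concentrations over a 48 h exposure.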
With `CC(=O)Nc1ccc(OC[C@](C)(O)C(=O)Nc2ccc([N+](=O)[O-])c(C(F)(F)F)c2)cc1` the Potency was “inactive”. For `CCCCCCCCCC(CC)c1ccc(S(=O)(=O)O)cc1` (centres undefined), the Potency was “inactive”. `Nc1ccc(Sc2ccc(N)cc2)cc1` was tested, and the Potency was “inactive”. In the case of `CC(O)CN1CCN(CC(=O)[O-])CCN(CC(=O)[O-])CCN(CC(=O)[O-])CC1.[Gd+3]` (centres undefined), the Potency is reported as “inactive”. For `CN1CCN(c2ccc([N+](=O)[O-])c3no[n+]([O-])c23)CC1`, the Potency was “inactive”. For `O=C(O)COc1nc(Cl)c(Cl)cc1Cl`, the Potency was “inactive”. `CS(=O)(=O)c1ccc(C(=O)C2C(=O)CCCC2=O)c([N+](=O)[O-])c1` was tested, and the Potency was “inactive”. With `CCOP(=O)(NC(C)C)Oc1ccc(SC)c(C)c1` (centres undefined) the Potency was “inactive”. `COC1=C[C@@H]2[C@@H]3Cc4ccc(OC)c(O)c4[C@]2(CCN3C)CC1=O` was tested, and the Potency was “inactive”. For `O=C1C=CC[C@@H]2[C@H]3CCCN4CCC[C@@H](CN12)[C@@H]34`, the Potency was “inactive”. For `O=C(NCC1CCOCC1)c1cnc(Nc2ccc(Cl)cc2Cl)nc1C(F)(F)F`, the Potency was “inactive”. With `C/C=C(/C)C(=O)O[C@H]1C(C)=C2[C@H]([C@@H]1OC(=O)CCCCCCC)[C@@](C)(OC(C)=O)C[C@H](OC(=O)CCC)[C@@]1(O)[C@H]2OC(=O)[C@@]1(C)O` the Potency was 20 µM (active). For `OCCCBr`, the Potency was “inactive”. `CC(=O)[O][Hg][c]1ccccc1` was tested, and the Potency was 5.62 µM (active). `CCN(CC)C(=O)c1ccc(C2=CC3(CCNCC3)Oc3cccc(O)c32)cc1` was tested, and the Potency was “inactive”. For `Cc1ccccc1-n1c(Cn2cnc3c(N)ncnc32)nc2cccc(C)c2c1=O`, the Potency was “inactive”. With `O=[N+]([O-])c1ccc([As](=O)(O)O)cc1` the Potency was “inactive”. For `COCCOCCO`, the Potency was “inactive”. For `CC(N[C@H]1C[C@H]1c1ccccc1)c1ccc2c(c1)OCCO2` (some centres undefined), the Potency was “inactive”. `CC(C)(C)C(O)C(Oc1ccc(Cl)cc1)n1cncn1` (centres undefined) was tested, and the Potency was “inactive”. With `Cc1c(C(=O)Nc2cccc(C(F)(F)F)c2)cc(-c2ccccc2)n1CCCN1CCOCC1` the Potency was “inactive”. In the case of `O=C1C(I)=CC(=C(c2cc(I)c(O)c(I)c2)c2ccccc2C(=O)O)C=C1I`, the Potency is reported as “inactive”.
